# Pf growth 48h: inhibits P. falciparum growth in the first generation, 48 h. P. falciparum luciferase growth in erythrocytes, 48 h. Potency, µM (titrated, usually from 28.7 µM), without a hit: top-dose activity change, negative = inhibition, most hits filed as inhibitors. 310,000 compounds, 5.9% hits. AID 504832; also: % is scaled to controls: 0 for no effect and ±100 for the full control effect
#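 Luciferase-expressing parasites in RBCs, 2% Hct / 0.1% parasitemia final; RPMI 1640 + 0.5% Albumax; 37 C, 5% CO2, one generation; luminescence read-out, lower signal = inhibition.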
# NS1 inh: influenza NS1 inhibition. 270,000 compounds, 0.4% hits. Potency, µM (series often up to 46.1 µM), inactives show at the top dose activity, positive = more growth; calls by dose curve; also: actives are rising curves; nearly all actives have a fitted effect of over 50% in size
#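 Compounds were scored for reversing the slow growth caused by influenza A NS1 in S. cerevisiae, measured by optical density at 600 nm. Assay medium contained 2% galactose at pH 6.0; NS1-free yeast of the same strain were the positive control.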
# Sm TGR block: inhibitors of Schistosoma mansoni thioredoxin glutathione reductase. Q962Y6. purified TGR, DTNB reduction, TNB absorbance 405 nm. Potency, µM (titrated, usually from 114 µM), for inactives: at the highest dose activity change, negative = inhibition, most hits filed as inhibitors. 360,000 compounds, 3% hits; also: % is scaled to controls: 0 for no effect and ±100 for the full control effect; nearly all actives have a fitted effect of over 60% in size
#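 Kinetic colorimetric format: TGR-catalysed, NADPH-driven DTNB reduction monitored via TNB absorbance. Enzyme dispensed at 20 nM; compound exposure 15 min at room temperature before reaction start.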
# Pf growth 96h: P. falciparum growth inhibition at 96 hours; P. falciparum luciferase reporter growth, 96 h; Potency, µM (titrated, usually from 28.7 µM), for inactives: at the top dose activity change, negative = inhibition, most hits filed as inhibitors; 320,000 compounds, 6.9% hits; also: % is scaled to controls: 0 for no effect and ±100 for the full control effect
#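 P. falciparum expressing integrated firefly luciferase grown in erythrocytes (2% hematocrit, 0.05% parasitemia final) with compounds for 96 hours at 37 C, 5% CO2. Growth inhibition read as loss of luminescence after adding luciferase detection reagent.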
# AMA1 RON2 block: disrupts binding of P. falciparum AMA1 to RON2; Potency, µM (top dose mostly 58.2 µM), for the others: at the top dose activity change, negative = inhibition, most hits filed as inhibitors; AID 720542; AlphaScreen AMA1-biotinylated RON2 peptide binding; 360,000 compounds, 0.2% hits;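 also: 0% = vehicle wells and -100% = peptide control; nearly all actives have a fitted effect of over 45% in size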
#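 AMA1 (3D7) with his tag at 25 nM final met compounds first, then biotinylated RON2 peptide at 25 nM; detection used donor plus acceptor beads, 10 µg/mL apiece, read by AlphaScreen after 30 min at room temperature.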
# * hit, by the source's call; i = inactive; u = inconclusive; x = not tested or not shown; [ ] = remark or other dose. The list is not random: actives were taken first. Their share in the collection is about 11%. Unless noted, calls follow the shape of the dose curve; as a rule, active = well fitted curve in the direction sought with a large enough effect; inconclusive = small, poorly fitted or top-dose-only effect, or another doubt; inactive = no such curve, though single readings can be large; an effect the other way counts as inactive or inconclusive. Potency is read from the fitted curve at half-maximal effect.
SMILES,Pf growth 48h,NS1 inh,Sm TGR block,Pf growth 96h,AMA1 RON2 block
Fc1ccccc1C1CCN(Cc2nc(CC3CC3)no2)C1 (stereo not given),42%,-5%,u,u,-15%
Cc1ccc2c(C(=O)CN3CCCC(C)C3)c(C)[nH]c2c1 (stereo not given),-9%,1%,35µM*,1%,8%
COc1ccc(C(=O)N2CCN=C2SCc2cccnc2)c(OC)c1,x,6%,-27%,1%,-1%
COc1cccc(NC(=O)CN(C)C(=O)c2cn(-c3ccccc3)nc2-c2cccnc2)c1,12µM*,x,4%,u,5%
CC(C)C1OC(CCc2ccccc2)Cc2[nH][nH]c(=O)c21 (stereo not given),x,x,x,x,89%
Cc1oc2c(c1C(=O)c1ccccc1)C(=O)C(=O)c1ccccc1-2,9.3µM*,-169%,u,13µM*,u
CCCNC(=O)C1(C)CCN1C(=O)Cc1ccc(C(C)(C)C)cc1 (stereo not given),x,x,x,x,3%
Nc1nc(N2CCN(Cc3ccccc3)CC2)n[nH]1,36%,-2%,x,18%,5%
OC(CNCc1ccc(Cl)cc1)(c1ccccc1)c1ccc(F)cc1 (stereo not given),13µM*,x,12%,u,-7%
Cc1cccc(N2C(=O)N3[C@@H]4c5ccccc5OC[C@@H]4[C@@H](c4ccccc4)[C@@]3(C)C2=O)c1,u,u,-9%,u,-8%
O=c1c(/C=N/Nc2ccccc2)c(Sc2nnnn2-c2ccccc2)nc2ccccn12,-2%,7%,u,x,9%
CC1CCCCN1C(=O)C1CCN(c2nc(-c3ccccc3)nc3c2CCC3)CC1 (stereo not given),7.4µM*,-1%,2%,u,18%
Cc1ccc(C)c(NC(=O)C(OC(=O)c2ccc(CO)cc2)c2ccccc2)c1 (stereo not given),u,x,5%,u,96%
COc1ccc(NC(=O)CC2SC(=O)NC2=O)cc1 (stereo not given),8%,x,u,-9%,41%
Clc1ccc2c(c1)C(c1cccs1)=NNC(c1cccnc1)=N2,-7%,19%,-1%,1.7µM*,-5%
COc1ccc(C(=O)N2CC(=O)Nc3ccc(F)cc3C2c2ccc(F)cc2)c(OC)c1 (stereo not given),x,x,-1%,x,x
COc1cc(OC)cc(C(=O)NCC(=O)OCc2nc3ccccc3s2)c1,i,-6%,-2%,290%,-2%
CCOc1ccc(N2C(=O)CC(N3CCN(c4ccccc4OC)CC3)C2=O)cc1 (stereo not given),2.9µM*,-15%,40µM*,2.6µM*,1%
CN(CC(=O)Nc1ccccc1Cl)C(=O)COC(=O)c1cc(S(=O)(=O)N(C)C)ccc1N1CCCC1,9%,x,18%,7%,-8%
Cc1ccc(S(=O)(=O)N(C)Cc2cc3ccccc3[nH]c2=O)cc1,u,-21%,-20%,9.3µM*,37%
CC(=O)c1cccc(CN2CCN(Cc3ccc(F)cc3)C(CCO)C2)c1 (stereo not given),0%,6%,45µM*,u,-8%
O=C(C1=C(O)C(=O)N(CCN2CCOCC2)C1c1ccco1)c1cc2ccccc2o1 (stereo not given),13%,5%,22µM*,0%,7%
O=C(CSc1ccc2nnc(-c3ccc(F)cc3)n2n1)NCc1ccco1,8%,2%,45µM*,30%,-6%
CN(C)c1ccc(-c2noc(C3CC(=O)N(c4ccc5c(c4)OCCO5)C3)n2)cc1 (stereo not given),x,x,-3%,x,x
CCOC(=O)CN1CC23C=CC(O2)C(C(=O)NCc2ccc(C)cc2)C3C1=O (stereo not given),x,2%,9%,10µM*,2%
SMILES,Pf growth 48h,NS1 inh,Sm TGR block,Pf growth 96h,AMA1 RON2 block
Cc1ccc(N(C(=O)CNC(=O)c2ccco2)C(C(=O)NC2CCCC2)c2cccnc2)cc1 (stereo not given),17%,1%,4%,33%,-3%
Cc1cc(NC(=O)C2CCCN(S(=O)(=O)c3cnc[nH]3)C2)ccc1Br (stereo not given),x,0%,-4%,4.1µM*,-6%
CSc1ccccc1-c1ccc2nccn2c1,x,x,x,x,-7%
O=C(COC(=O)c1cccc(S(=O)(=O)N2CCCC2)c1)Nc1ccccc1C(F)(F)F,-22%,x,-3%,24%,14%
CC(=O)N(c1ccccc1)C1CCCC1,-1%,0%,0%,0%,-2%
Cc1cc(C)n2c(SCC(=O)Nc3ccccc3C#N)nnc2n1,-22%,x,-1%,u,-4%
CCN1CCN(c2cc(C)c3cc(NC(=S)NCCN(C)C)ccc3n2)CC1,u,-2%,-10%,70%,8%
CCOc1ccc(NC(=O)CN(C)C(=O)C2CC(=O)N(Cc3ccco3)C2)cc1OCC (stereo not given),u,x,45µM*,u,-7%
COc1ccc(NC(=O)COc2ccc(N(C)S(=O)(=O)c3ccc(Cl)cc3)cc2)cc1OC,u,x,-5%,u,-22%
O=C(CCc1nnc2n(CCc3ccccc3)c(=O)c3ccccc3n12)NCCCN1CCCCC1,-18%,1%,4%,3.7µM*,1%
COc1ccccc1N1C(=O)CC(Sc2nc(C)cc(C)n2)C1=O (stereo not given),-1%,-15%[9.22 µM],0%,x,11%
CCN(CC)S(=O)(=O)c1ccc(Cl)c(NC(=S)NC(=O)C2CCCC2)c1,13µM*,x,-26%,u,60%
COc1ccc(-c2ccc(OC)cc2)cc1,u,x,-7%,82%,10%
Cc1ccc(C2N(C)c3ccccc3-c3nc4ccccc4n32)o1 (stereo not given),x,-67%,-15%,3.7µM*,12%
O=C(NCc1ccccc1C(F)(F)F)C12CN(Cc3ccccc3)CC1C(c1ccc([N+](=O)[O-])cc1)=NO2 (stereo not given),3.3µM*,u,-1%,u,-14%
CCOC(=O)CC(=O)COc1nc2cc3c(nc2o1)CCCC3,29%,21%,-5%,4%,61%
Cc1c(N2C(=O)/C(=C\C3CC=CCC3)SC2=S)c(=O)n(-c2ccccc2)n1C (stereo not given),u,x,28µM*,131%,42%
Cc1cc(C)c(C#N)c(OCc2ccc(Cl)nc2)n1,16%,-6%,89µM*,-3%,23%
CC(=O)c1ccc2c(c1)Cc1cc(C(C)=O)ccc1-2,271%,7%,5%,5.2µM*,-1%
Cc1ccc(-c2cc(C(=O)Nc3nccs3)c3ccccc3n2)o1,u,-25%,7.1µM*,9.3µM*,83%
O=C(NCc1ccccc1F)c1cc2ccccn2n1,x,x,7%,x,x
O=C(CSc1nnc(-c2cccs2)n1-c1ccccc1)NCC1CCCO1 (stereo not given),-4%,-6%,-5%,5%,-25%
NC(=S)N/N=C1\CC(c2ccc3c(c2)OCCO3)Oc2ccc(F)cc21 (stereo not given),u,1%,17%,12µM*,72%
Cc1cc(C)c(C)c(S(=O)(=O)N2CCN(c3ncnc4ccccc34)CC2)c1C,12µM*,x,-1%,u,-1%
COc1ccc(C(C)(C)C)cc1NC(=O)CCN1C(=O)NC(C)(C)C1=O,x,x,x,x,9%

# Assay outcomes: PubChem, National Center for Advancing Translational Sciences (NCATS)
